Test results from PubChem BioAssay AID651814 (National Center for Advancing Translational Sciences (NCATS), 2012).
Among all 2,100 compounds or so, about 590 (28%) were called active. Not shown: some 42% with an inconclusive outcome. Calls come from the whole dose curve; as a rule, active = well fitted inhibition curve with a large enough effect; inconclusive = small, poorly fitted or top-dose-only effect; inactive = flat fitted curve, though single readings scatter. The list shows a part of the results.

target: DNA dC->dU-editing enzyme APOBEC-3F (Homo sapiens) (UniProt Q8IUX4); test: qHTS for inhibitors of Vif-A3F interactions: Cherry picks; conditions: HeLa A3F-eYFP + Vif (tagged APOBEC3F with the HIV-1 protein that degrades it), eYFP fluorescence, 24 h; note: nearly all actives have a fitted effect of over 70% in size;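 for Max response: % of control where 0% means no effect; active compounds raise eYFP fluorescence by blocking Vif-driven A3F loss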
Sequence (Q8IUX4 whole entry, looked up): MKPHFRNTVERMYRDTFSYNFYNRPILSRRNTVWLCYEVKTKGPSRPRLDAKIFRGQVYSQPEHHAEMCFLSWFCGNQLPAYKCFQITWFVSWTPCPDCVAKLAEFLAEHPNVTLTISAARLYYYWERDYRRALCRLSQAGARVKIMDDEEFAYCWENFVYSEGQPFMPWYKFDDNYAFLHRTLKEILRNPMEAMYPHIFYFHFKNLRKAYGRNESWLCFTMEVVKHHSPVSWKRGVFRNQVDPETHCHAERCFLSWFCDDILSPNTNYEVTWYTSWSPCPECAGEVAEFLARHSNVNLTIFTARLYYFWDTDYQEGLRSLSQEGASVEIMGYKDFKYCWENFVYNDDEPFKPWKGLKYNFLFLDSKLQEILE
Summary of the method: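 HeLa cells stably expressing A3F-eYFP plus Vif, cultured overnight, then exposed to compounds at several concentrations for 24 h at 37 deg C. Reduced Vif-driven degradation read as rising eYFP fluorescence (488 nm ex/500-530 nm em) by laser-scanning cytometry; MG132 as positive control.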
Potency is the fitted concentration of half-maximal effect.

Max response, inactive:
COc1ccc(C(C)(O)c2nc(-c3ccccc3OC)cs2)cc1 (stereo unspecified) -27.4%, N#Cc1c(C(F)(F)F)cc(-c2cccs2)nc1SCC(=O)Nc1cccc(Cl)c1 -7.91%, N#Cc1c(Nc2ccccc2)[n+]([O-])c2ccc(Cl)cc2[n+]1[O-] -2.22%, Oc1ccc(C=NNC(=S)Nc2ccc(F)cc2)c(O)c1 -2.9%, S=C(NN=Cc1ccccn1)Nc1ccccn1 1.89%, Cc1csc(NC(=O)CCC(=O)N(CC(=O)NC2CCCC2)Cc2ccccc2)n1 0.176%, CCS(=O)(=O)N1N=C(c2ccc(C)cc2)CC1c1cc2ccc(OC)cc2nc1Cl (stereo unspecified) -11.9%, c1ccc2c(c1)nc(N1CCOCC1)c1nnnn12 -7.94%, O=C(Nc1ncccn1)c1ccc([N+](=O)[O-])o1 -18.8%, COC(=O)c1sc(NC(=O)c2ccc([N+](=O)[O-])o2)c(C#N)c1C -29.9%, O=[N+]([O-])c1ccccc1C=NNC(=S)NN=Cc1ccccc1[N+](=O)[O-] -27.9%, CCN1C/C(=C/c2cccc([N+](=O)[O-])c2)C(=O)/C(=C/c2cccc([N+](=O)[O-])c2)C1 -17.2%, CC(NC(=S)Nc1cccc(C(F)(F)F)c1)C(C)(C)C (stereo unspecified) 1.09%, Cc1[nH][nH]c(=O)c1C(c1c(C)[nH][nH]c1=O)c1cn(Cc2ccccc2Cl)c2ccccc12 -24.8%, C=CCNC(=S)N/N=C/c1ccc(C)cc1C -2.08%, CCN(CC)c1ccc(NC(=O)c2ccc(=O)[nH]c2)cc1S(=O)(=O)Nc1ccccc1OC -20.2%, O=C(N/N=C/c1c[nH]c2ccccc12)C1COc2ccccc2O1 (stereo unspecified) 4.43%, C=CCNC(=S)N/N=C(\C)c1ccc(OC)cc1 -3.87%, CNC(=S)N/N=C/c1ccc(N2CCOCC2)s1 -10.3%, S=c1[nH]cnc2sc(-c3ccccc3)cc12 -2.16%, COC(=O)c1sc(-c2cccs2)cc1NC(=O)/C=C/C(=O)O -22.3%, O=C(NC(=S)Nc1c(Cl)cc(Cl)cc1Cl)c1ccccc1 -0.292%, CN1CCc2c(sc3c2C(=O)NC(c2ccc(-c4ccc(Cl)cc4)o2)N3)C1 (stereo unspecified) -10.4%, Cc1cc(-n2c(SCC(=O)Nc3ccc(Br)cc3)nc3n[nH]c(C)c3c2=N)ccc1Cl -24.1%, Cc1cc(C)nc(-n2nc(C)cc2NC(=O)c2ccc(F)cc2F)n1 -0.0521%, CCC(=O)NC(=S)Nc1cccc(Cl)c1N1CCCC1 -0.93%, Cc1cccc(N=C2NC(=O)/C(=C/c3cccn3C)S2)c1 -9.23%, CSc1ccc(/C=N/NC(=O)c2ccccc2Cl)cc1 -22.8%, O=S(=O)([N-]c1nc2ccccc2nc1-[n+]1ccc(-c2ccncc2)cc1)c1ccccc1 -0.136%, C/C(=N\NC(=O)c1cc(-c2ccncc2)nc2ccccc12)c1ccc(N2CCOCC2)cc1 -14.9%, Cc1ccc(C)c(N2CCN(C(=O)c3cccn4c(=O)c5sccc5nc34)CC2)c1 -29.7%, CCOc1c(Cl)cc(/C=N/NC(N)=S)cc1OC -28.8%, O=C(CN1c2ccccc2Sc2ccccc21)NNC(=O)Nc1cccc(Cl)c1 -28.8%, CCOc1ccccc1OCC(=O)N/N=C(\C)Cc1ccc(OC)cc1 -18.5%, Cc1cccc(C)c1NC(=S)NC(C)CCc1ccccc1 (stereo unspecified) 1.36%, Cc1ccc2oc(/N=C(\N)NC(=O)C(C)(C)C)nc2c1 -3.74%, Cc1cc(NC(=O)Nc2nnc(N(C)Cc3ccccc3)s2)ccc1Br -0.38%, O=C(NN(c1ccccc1)c1ccccc1)c1ccc([N+](=O)[O-])o1 -20.2%, C=C1C(=O)O[C@@H]2[C@H]1[C@@H](OC(=O)/C(C)=C/C)C/C(C)=C\C(=O)/C=C(\C)[C@@H]2O -29.6%, COc1ccccc1N1CCN(C(=O)c2ccc3ncsc3c2)CC1 -21%, COc1ccc(NC(=O)c2oc3ccc(S(=O)(=O)N4CCOCC4)cc3c2C)cc1 -0.455%, COc1ccc(NC(=O)C2Cc3c(-c4ccc(NC(C)=O)cc4)ccnc3O2)cn1 (stereo unspecified) -27.7%, NC(=O)c1cccc(-c2ccnc3c2CC(C(=O)NCc2ccco2)O3)c1 (stereo unspecified) -22.9%, COc1ccccc1/C=N/NC(=S)Nc1cccnc1 -4.95%, CN(C)c1ccc(/C=C/c2ccncc2)cc1 -29.1%, Cc1ccccc1OCC(=O)N/N=C/c1ccc(N(C)C)cc1 -27.7%, O=C(COC(=O)C12CC3CC(CC(Cl)(C3)C1)C2)N1CCCCC1 1.53%, COc1ccccc1-c1c(C#N)c(N)nc2c1CCc1ccccc1-2 -14.7%, CCS(=O)(=O)c1nn2c(N)c(/C=C3/C=CC(=O)C(OC)=C3)c(=O)nc2s1 11%, Cc1cc(C(F)(F)F)c2c(N)c(C(=O)Nc3cc(C)on3)sc2n1 -20.9%, CCOC(=O)c1c(CC(C)C)csc1/N=C/C1C(=O)CCCC1=O -3.21%

Potency, active:
COc1ccc(-c2cc(NC(C)=O)c3ncc(-c4cc(OC)c(OC)c(OC)c4)n3c2)cn1 4.98 µM, Cc1ccc(N=C2NC(=O)/C(=C/c3cccn3C)S2)cc1 9.94 µM, COc1cccc(/C(O)=C/c2nc3ccc(C(=O)NCCc4ccc(Cl)cc4)cc3[nH]c2=O)c1 8.2 µM, Cc1coc(NC(=O)CSc2nc(-c3ccncc3)cc(C(F)(F)F)c2C#N)n1 13 µM, Clc1ccc(/C=N/NC2=Nc3cccc4cccc2c34)cc1 14.6 µM, COc1ccc(C2CC(c3ccncc3)=NN2c2ccc(S(N)(=O)=O)cc2)cc1 (stereo unspecified) 16.4 µM, Cc1ccc2c(/C=C/c3c[nH]c4ccccc34)ccnc2c1C 14.6 µM, C(=C\c1c[nH]c2ccccc12)/c1nccc2ccccc12 10.3 µM, C(=Cc1c[nH]c2ccccc12)c1nccc2ccccc12 20.6 µM, N#CCc1ccc(NC(=O)/C=C/c2ccc([N+](=O)[O-])o2)cc1 4.11 µM, CCOC(=O)CCc1ccc(NC(=O)/C=C/c2ccc([N+](=O)[O-])o2)cc1 8.2 µM, O=C1C(=Cc2ccccc2[N+](=O)[O-])Cc2ccccc21 18.4 µM, Nc1ccccc1C=C1Cc2ccccc2C1=O 11.6 µM, COc1cc(/C=C(\C#N)c2nc3ccc(C)cc3[nH]2)ccc1OC(C)C 20.6 µM, Cc1ccc2nc(/C(C#N)=C/c3ccc(O)c(O)c3)[nH]c2c1 15.8 µM, O=[N+]([O-])c1ccc(N/N=C/c2c[nH]c3ccccc23)cc1 14.6 µM, Cc1[nH]c2ccccc2c1/C=N/Nc1ccc([N+](=O)[O-])cc1 18.4 µM, COc1ccccc1NS(=O)(=O)c1cc([N+](=O)[O-])ccc1N/N=C/c1c[nH]c2ccccc12 13 µM, COc1ccccc1NS(=O)(=O)c1cc([N+](=O)[O-])ccc1N/N=C/c1c(C)[nH]c2ccccc12 1.98 µM, COc1cccc(-c2ccc3c(N)c(C(=O)c4ccc(Br)cc4)sc3n2)c1 10.3 µM, C=C(NC(=O)C(=C)NC(=O)c1csc(C2=NC3c4csc(n4)C4NC(=O)c5csc(n5)C(C(C)(O)C(C)O)NC(=O)C5CSC(=N5)/C(=C/C)NC(=O)C(C(C)O)NC(=O)c5csc(n5)C3(CC2)NC(=O)C(C)NC(=O)C(=C)NC(=O)C(=C)NC(=O)C(C(C)C)NC2C=Cc3c(C(C)O)cc(nc3C2O)C(=O)OC4C)n1)C(N)=O (stereo unspecified) 12.5 µM, Nc1nc(-c2cc(O)ccc2[N+](=O)[O-])cc(-c2ccccc2)c1[N+](=O)[O-] 12.5 µM, Oc1cccc(Nc2nc(O)c(/C=C3\C=Nc4ccccc43)s2)c1 14.6 µM, O=C(N/N=C/c1ccc([N+](=O)[O-])o1)c1sc2ccccc2c1Cl 8.2 µM, O=C(NCc1ccccc1C(F)(F)F)c1cccc2c1C(=O)c1ccc(N3CCC(N4CCCCC4)CC3)cc1S2(=O)=O 16.4 µM, C/C(=N/Nc1ccc([N+](=O)[O-])cc1)c1c[nH]c2ccccc12 9.2 µM, CN(C)c1ccc(/C=C(/C#N)C(=O)Nc2nc3c(s2)CCN(Cc2ccccc2)C3)cc1 0.704 µM, CCCN1CCc2c(sc(NC(=O)c3ccc(S(=O)(=O)N(C)c4ccccc4)cc3)c2C(=O)NC)C1 23.1 µM, CN(C)c1ccc(/C=C/c2ccnc3ccccc23)cc1 13 µM, Fc1ccc(-c2cnn3c(-c4cccs4)ccnc23)cc1 4.98 µM, Cc1ccc(/C(C#N)=C\c2ccc(N3CCOCC3)o2)cc1 12.5 µM, Cc1ccc(S(=O)c2ccc([N+](=O)[O-])c3nonc23)cc1 (stereo unspecified) 18.4 µM, O=c1c2ccccc2nc(/C=C/c2ccc([N+](=O)[O-])o2)n1CCCO 3.26 µM, ClCc1nc2ccccc2n1Cc1ccccc1 18.4 µM, O=C(NCc1ccco1)c1cccc2c1C(=O)c1ccc(N3CCC(Cc4ccccc4)CC3)cc1S2(=O)=O 23.1 µM, O=S(=O)(Nc1ccc(C(O)(C(F)(F)F)C(F)(F)F)cc1)c1ccc(Cl)c2nonc12 12.5 µM, CCN(CC)c1ccc(/C=C/c2ccccn2)cc1 5.17 µM, CN(C)c1ccc2ccc3cccc4ccc1c2c34 9.2 µM, CCCN1C=CC(=CC=C(C#N)C#N)C=C1 15.8 µM, Cc1c2ccccc2nc2c(F)c(NC(C)C)c(F)c(F)c12 6.51 µM
